# According to the supplement of paper PMC9177965:
# Values joined by “and” are separate entries in the source; they are usually repeats but may differ in a detail not shown here. Equal entries are not always repeated.
# Tested on: HT29 sg-Ctrl (RNF43 wildtype)
# Assay: cell viability activity relative to DMSO (negative = inhibition); higher = more viable cells (less growth inhibition)
# Conditions: 5 µM; 96 h
# Method: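 Broad Repurposing Library primary screen at a single dose of 5 uM. HT29 sg-Ctrl and HT29 RNF43 G659fs CRISPR-edited isogenic cells were seeded at 2500 cells/well in 384-well plates in duplicate and treated for 96 h. Viability was read by CellTiter-Glo and reported as % activity relative to DMSO, with MG132 as the positive control (negative = growth inhibition).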
row,Compound,cell viability activity
1,CC(=O)NCC(=O)N1[C@@H]2CC[C@H]1c1ccc(Nc3ncc(C(F)(F)F)c(NC4CCC4)n3)cc12,-44.1%
2,COc1ccc(NC(=O)c2ccc(-c3ccc(-c4noc(C)n4)cc3C)cc2)cc1OCCN(C)C,-90.6%
3,Cc1nc(Nc2ncc(C(=O)Nc3c(C)cccc3Cl)s2)cc(N2CCN(CCO)CC2)n1,-60.3%
4,c1ccc2c(CCNc3ccc(Nc4ccncc4)cc3)c[nH]c2c1,-90.3%
5,CC(C)c1cc(C(=O)N2Cc3ccc(CN4CCN(C)CC4)cc3C2)c(O)cc1O,-88.3%
6,Cn1c(=O)c(F)c(Nc2ccc(I)cc2F)c2c(=O)n(C[C@@H](O)CO)cnc21,-90.5%
7,Nc1c2ccccc2nc2ccccc12,-86.8%
8,CC[C@]1(O)C[C@H]2CN(CCc3c([nH]c4ccccc34)[C@@](C(=O)OC)(c3cc4c(cc3OC)N(C=O)[C@H]3[C@@](O)(C(=O)OC)[C@H](OC(C)=O)[C@]5(CC)C=CCN6CC[C@]43[C@@H]65)C2)C1,-54.5%
9,CC(=O)Nc1nc(C)c(-c2ccc(Cl)c(S(=O)(=O)NCCO)c2)s1,-38.4%
10,CC(=O)O[C@@]12CO[C@@H]1C[C@H](O)[C@@]1(C)C(=O)[C@H](O)C3=C(C)[C@@H](OC(=O)[C@H](O)[C@@H](NC(=O)OC(C)(C)C)c4ccccc4)C[C@@](O)([C@@H](OC(=O)c4ccccc4)[C@H]21)C3(C)C,-58.6%
11,CCS(=O)(=O)Nc1ccc2[nH]c(O)c(C(=Nc3ccc(CN4CCCCC4)cc3)c3ccccc3)c2c1,-75.4%
12,CN(c1ncccc1CNc1nc(Nc2ccc3c(c2)CC(=O)N3)ncc1C(F)(F)F)S(C)(=O)=O,-83.1%
13,COc1cc([C@@H]2c3cc4c(cc3[C@@H](O[C@@H]3O[C@@H]5CO[C@@H](c6cccs6)O[C@H]5[C@H](O)[C@H]3O)[C@H]3COC(=O)[C@H]23)OCO4)cc(OC)c1O,-90.9% and -80.9%
14,C[C@@H](CN1CC(=O)NC(=O)C1)N1CC(=O)NC(=O)C1,-44.6%
15,CCCCCCOc1nsnc1C1=CCCN(C)C1,-58.7%
16,CN(C)C/C=C/C(=O)Nc1cc2c(Nc3ccc(F)c(Cl)c3)ncnc2cc1O[C@H]1CCOC1,-19.3%
17,C[C@H]1O[C@H](O[C@H]2[C@H](O)[C@@H](O)[C@@H](O[C@H]3[C@H](O)[C@@H](O)C(O)O[C@@H]3CO)O[C@@H]2CO)[C@H](O)[C@@H](O)[C@@H]1N[C@H]1C=C(CO)[C@@H](O)[C@H](O)[C@H]1O (stereo partly drawn),-86.3%
18,CCCS(=O)(=O)Nc1ccc(F)c(C(=O)c2c[nH]c3ncc(-c4ccc(Cl)cc4)cc23)c1F,-47.2%
19,Cc1ccc(C(=O)N(CCCN)[C@@H](c2nc3cc(Cl)ccc3c(=O)n2Cc2ccccc2)C(C)C)cc1,-66.5%

row,Compound,cell viability activity
1,O=C(Cc1ccc(-c2ccc(OCCN3CCOCC3)cc2)cn1)NCc1ccccc1,-52%
2,CCOc1ccc(Cc2nccc3cc(OCC)c(OCC)cc23)cc1OCC,-25.2%
3,COc1cc(OC)c(/C=C/S(=O)(=O)Cc2ccc(OC)c(OP(=O)(O)O)c2)c(OC)c1,-12.1%
4,CCN(CC)CCNC(=O)c1ccc(NC(C)=O)cc1,-3.92%
5,CN(C)C(=O)CCSC(SCCC(=O)O)c1cccc(/C=C/c2ccc3ccc(Cl)cc3n2)c1 (stereo not drawn),5.04%
6,CNC(=O)c1c(F)cccc1Nc1nc(Nc2cc3c(cc2OC)CCN3C(=O)CN(C)C)nc2[nH]ccc12,-35%
7,O=C(/C=C/c1ccc(CN(CCO)CCc2c[nH]c3ccccc23)cc1)NO,-92.2%
8,Cc1cnc(Nc2ccc(F)cc2Cl)nc1-c1c[nH]c(C(=O)N[C@H](CO)c2cccc(Cl)c2)c1,-76%
9,COc1ccc(S(=O)(=O)N(C(C)=O)c2ccccc2/C=C/c2cc[n+]([O-])cc2)cc1,-75.5%
10,O=C(O)c1ccccc1-c1c2cc(I)c(=O)c(I)c-2oc2c(I)c(O)c(I)cc12,-16.3%
11,Cc1c(C2CCN(CCc3ccccc3)CC2)noc1-c1ccc(Cl)cc1,-39.7%
12,COC[C@H](C)NC1CCC(Nc2cc(-c3cccc(NCC4(C#N)CCOCC4)n3)c(Cl)cn2)CC1 (stereo partly drawn),-89.4%
13,Cc1ccc(C(=O)Nc2ccc(CN3CCN(C)CC3)c(C(F)(F)F)c2)cc1C#Cc1cnc2[nH]ncc2c1,-94%
14,Cn1cc(CNCC2CCN(c3ncc(C(=O)NO)cn3)CC2)c2ccccc21,-92.8%
15,COc1cc(OC)cc(N(CCNC(C)C)c2ccc3ncc(-c4cnn(C)c4)nc3c2)c1,-64.7%
16,CC(C)C[C@H](NC(=O)[C@@H](NC(=O)c1cccc(-c2ccccc2)n1)[C@@H](C)O)B(O)O,-95.4%
17,Cn1cc(-c2[nH]c3cc(NC(=O)[C@H](N)C4CCCCC4)cc4c3c2C=NNC4=O)cn1,-79.1%
18,CCNC(=O)C#Cc1ccc2c(C(=Nc3ccc(CN(C)C)cc3)c3ccccc3)c(O)[nH]c2c1,-96.8%
19,Nc1ccc(F)cc1NC(=O)c1ccc(CNC(=O)/C=C/c2cccnc2)cc1,-64.8%
